Inconclusive results are not listed. Calls of active or inactive are those of the source. The calls were made as follows, unless noted: active = hit-call score of the fitted dose curve at least 0.9, where 1 is the maximum; inconclusive = response in the unintended direction; inactive = score below 0.9.
Assays:
[1] = ATG_Oct_MLP_CIS: Attagene CIS-FACTORIAL HepG2 Assay for human Octamer-Binding Transcription Factor (Oct) (AID 2282993; active = hit-call score of the fitted dose curve at least 0.9, where 1 is the maximum; inactive = score below 0.9); conditions: HepG2 Attagene cis-factorial Oct reporter, mRNA; actives raise or lower the signal
Summary of the method: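 Multiplexed cis-reporter assay in human liver HepG2 cells, 24 h incubation. Reporter RNA amplified and labelled, then resolved by capillary electrophoresis; DMSO serves as negative control and baseline.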

[2] = BSK_3C_TissueFactor: BioMAP Diversity Plus: 3C Assay for Tissue Factor Biomarker Activity (AID 2282997; active = hit-call score of the fitted dose curve at least 0.9, where 1 is the maximum; inactive = score below 0.9); conditions: BioMAP 3C HUVEC, tissue factor biomarker readout; actives raise or lower the signal
Summary of the method: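 HUVEC were treated 24 h, then surface tissue factor measured by ELISA and fitted bidirectionally against DMSO. Parallel SRB total-protein staining assessed overt cytotoxicity at the same time point.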

[3] = BSK_3C_uPAR: BioMAP Diversity Plus: 3C Assay for Urokinase-type plasminogen activator receptor (uPAR) Biomarker Activity (AID 2282998; active = hit-call score of the fitted dose curve at least 0.9, where 1 is the maximum; inactive = score below 0.9); conditions: BioMAP 3C HUVEC, uPAR biomarker ELISA; actives raise or lower the signal
Summary of the method: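 Dose primary human umbilical vein endothelial cells, incubate 24 h, measure cell-surface uPAR by ELISA, then fit the signal in both directions against the DMSO negative control.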

[4] = BSK_3C_VCAM1: BioMAP Diversity Plus: 3C Assay for Vascular cell adhesion molecule 1 (VCAM1) Biomarker Activity (AID 2282999; active = hit-call score of the fitted dose curve at least 0.9, where 1 is the maximum; inactive = score below 0.9); conditions: BioMAP 3C HUVEC, VCAM1 ELISA, cytokine-stimulated; actives raise or lower the signal
Summary of the method: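 Endothelial cells from human umbilical vein are treated with test chemical. At 24 h, VCAM-1 is measured by ELISA, and responses in either direction are fitted relative to DMSO.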

[5] = BSK_4H_Eotaxin3: BioMAP Diversity Plus: 4H Assay for Eotaxin 3 Biomarker Activity (AID 2283000; active = hit-call score of the fitted dose curve at least 0.9, where 1 is the maximum; inactive = score below 0.9); conditions: primary human endothelial cells (HUVEC); actives raise or lower the signal
Summary of the method: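 Eotaxin-3 (CCL26) levels were measured by ELISA in HUVEC primary cultures 24 h post-dosing. Gain or loss of signal was fitted in both directions, with DMSO serving as baseline and negative control.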

[6] = molecular target: human Peroxisome Proliferator-activated Receptor alpha (PPARa), PPARA (gene 5465) (UniProt Q07869); assay: ATG_PPARa_TRANS: Attagene TRANS-FACTORIAL HepG2 Assay for human Peroxisome Proliferator-activated Receptor alpha (PPARa) (AID 2283001)
human Peroxisome Proliferator-activated Receptor alpha (PPARa), PPARA (gene 5465), sequence (Q07869 whole entry, looked up, the tested form may be a part): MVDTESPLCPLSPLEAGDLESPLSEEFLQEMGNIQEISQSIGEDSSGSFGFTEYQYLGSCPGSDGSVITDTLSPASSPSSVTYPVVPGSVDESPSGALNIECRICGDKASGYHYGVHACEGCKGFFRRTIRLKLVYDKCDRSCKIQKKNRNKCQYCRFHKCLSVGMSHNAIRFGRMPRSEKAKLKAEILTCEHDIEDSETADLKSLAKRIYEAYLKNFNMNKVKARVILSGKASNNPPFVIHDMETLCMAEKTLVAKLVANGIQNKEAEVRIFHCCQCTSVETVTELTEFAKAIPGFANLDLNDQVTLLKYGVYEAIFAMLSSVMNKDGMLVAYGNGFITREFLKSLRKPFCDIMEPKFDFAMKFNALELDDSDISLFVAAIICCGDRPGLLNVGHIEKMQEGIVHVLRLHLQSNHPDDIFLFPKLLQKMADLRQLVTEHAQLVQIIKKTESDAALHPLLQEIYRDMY
Summary of the method: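 Reporter transcripts from GAL4-UAS units in transfected HepG2 were quantified 24 h after dosing. Detection used reverse transcription, PCR, fluorescent primer extension and capillary electrophoresis, with DMSO as baseline.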

[7] = read-out: Intercellular Adhesion Molecule 1 (ICAM1), ICAM1 (gene 3383); assay: BSK_3C_ICAM1: BioMAP Diversity Plus: 3C Assay for Intercellular Adhesion Molecule 1 (ICAM1) Biomarker Activity (AID 2283003; active = hit-call score of the fitted dose curve at least 0.9, where 1 is the maximum; inactive = score below 0.9); conditions: primary human endothelial cells (HUVEC); actives raise or lower the signal
Summary of the method: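 Primary human umbilical vein endothelial cells in the BioMAP 3C system were exposed to chemicals for 24 h, then ICAM-1 was quantified by ELISA. Activity was fitted bidirectionally against the DMSO negative control baseline.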

[8] = BSK_3C_Proliferation: Cell Proliferation Assessment in the BioMAP Diversity Plus: 3C Assay (AID 2283006; active = hit-call score of the fitted dose curve at least 0.9, where 1 is the maximum; inactive = score below 0.9;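 as to AC50: potency may reflect either rise or fall in cell number versus DMSO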); conditions: primary human endothelial cells (HUVEC)
Summary of the method: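 Human umbilical vein endothelial cells were grown sub-confluent and exposed to chemical for 48 h, then fixed with 10% TCA and stained with 0.1% sulforhodamine B; absorbance at 560 nm gave relative cell number, fitted bidirectionally against DMSO baseline.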

[9] = molecular target: Peroxisome proliferator-activated receptor gamma (Homo sapiens) (UniProt P37231); assay: ATG_PPARg_TRANS: Attagene TRANS-FACTORIAL HepG2 Assay for human Peroxisome Proliferator-activated Receptor-gamma (PPARg) (AID 2283007)
Peroxisome proliferator-activated receptor gamma (Homo sapiens), sequence (P37231 whole entry, looked up, the tested form may be a part): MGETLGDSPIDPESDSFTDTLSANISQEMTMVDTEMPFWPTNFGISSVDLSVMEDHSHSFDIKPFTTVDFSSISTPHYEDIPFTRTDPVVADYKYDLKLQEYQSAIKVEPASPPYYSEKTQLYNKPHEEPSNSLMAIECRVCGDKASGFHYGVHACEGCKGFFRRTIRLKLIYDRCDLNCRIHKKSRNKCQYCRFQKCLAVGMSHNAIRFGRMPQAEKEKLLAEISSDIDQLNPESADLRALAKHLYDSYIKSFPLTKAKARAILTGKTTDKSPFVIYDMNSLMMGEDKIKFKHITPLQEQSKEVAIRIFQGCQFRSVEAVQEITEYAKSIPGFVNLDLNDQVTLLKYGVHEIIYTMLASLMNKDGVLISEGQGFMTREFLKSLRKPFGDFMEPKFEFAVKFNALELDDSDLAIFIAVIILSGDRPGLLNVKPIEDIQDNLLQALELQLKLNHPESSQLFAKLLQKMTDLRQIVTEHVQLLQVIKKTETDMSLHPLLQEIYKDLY
Summary of the method: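 Read-out: reporter mRNA induction, detected by fluorescence after RT-PCR and capillary electrophoresis. Transiently transfected human HepG2 liver cells carrying a chimeric NR-Gal4 construct were dosed for 24 h; activity was fitted upward relative to DMSO.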

[10] = molecular target: Nuclear receptor subfamily 1 group I member 2 (Homo sapiens) (UniProt O75469); assay: ATG_PXR_TRANS: Attagene TRANS-FACTORIAL HepG2 Assay for human Pregnane X Receptor (PXR) (AID 2283008)
Nuclear receptor subfamily 1 group I member 2 (Homo sapiens), sequence (O75469 whole entry, looked up, the tested form may be a part): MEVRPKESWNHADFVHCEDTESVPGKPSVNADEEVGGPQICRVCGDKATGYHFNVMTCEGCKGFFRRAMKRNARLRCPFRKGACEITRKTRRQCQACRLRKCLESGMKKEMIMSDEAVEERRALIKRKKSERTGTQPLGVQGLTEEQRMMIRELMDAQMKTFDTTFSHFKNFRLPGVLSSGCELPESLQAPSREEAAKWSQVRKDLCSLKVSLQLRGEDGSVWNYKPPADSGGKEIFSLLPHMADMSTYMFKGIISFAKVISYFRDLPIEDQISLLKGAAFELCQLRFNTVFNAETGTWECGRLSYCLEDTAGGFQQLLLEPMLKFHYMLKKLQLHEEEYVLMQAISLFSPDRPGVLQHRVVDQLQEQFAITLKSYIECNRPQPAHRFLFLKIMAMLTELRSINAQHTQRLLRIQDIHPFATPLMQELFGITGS
Summary of the method: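 Fluorescence intensity of FAM-labelled, HpaI-digested reporter amplicons, separated by capillary electrophoresis, quantifies induction. HepG2 cells with PXR-Gal4 trans-reporter system were exposed 24 h; DMSO defines baseline.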

[11] = molecular target: Retinoic acid receptor RXR-alpha (Homo sapiens) (UniProt P19793); assay: ATG_RXRa_TRANS: Attagene TRANS-FACTORIAL HepG2 Assay for human Retinoid X Receptor alpha (RXRa) (AID 2283012)
Retinoic acid receptor RXR-alpha (Homo sapiens), sequence (P19793 whole entry, looked up, the tested form may be a part): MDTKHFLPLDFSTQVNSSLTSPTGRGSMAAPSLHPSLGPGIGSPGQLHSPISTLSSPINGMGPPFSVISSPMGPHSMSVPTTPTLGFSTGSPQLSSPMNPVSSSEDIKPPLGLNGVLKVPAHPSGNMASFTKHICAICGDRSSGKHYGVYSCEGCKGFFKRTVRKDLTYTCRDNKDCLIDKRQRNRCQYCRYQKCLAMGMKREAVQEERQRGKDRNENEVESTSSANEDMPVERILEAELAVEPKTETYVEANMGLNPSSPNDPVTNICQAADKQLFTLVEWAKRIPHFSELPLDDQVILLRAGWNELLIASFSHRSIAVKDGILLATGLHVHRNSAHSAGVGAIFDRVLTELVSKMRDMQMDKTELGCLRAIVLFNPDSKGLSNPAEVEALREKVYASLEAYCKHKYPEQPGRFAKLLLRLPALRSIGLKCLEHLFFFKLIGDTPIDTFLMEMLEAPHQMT
Summary of the method: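 HepG2 cells transiently transfected with multiplexed GAL4-UAS reporter units and chimeric NR-GAL4 fusions, dosed 24 h. Reporter mRNA measured by RT-PCR, FAM labelling, HpaI digestion and capillary electrophoresis; gain-of-signal fitted relative to DMSO baseline.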

[12] = molecular target: human Retinoid X Receptor beta (RXRb), RXRB (gene 6257) (UniProt P28702); assay: ATG_RXRb_TRANS: Attagene TRANS-FACTORIAL HepG2 Assay for human Retinoid X Receptor beta (RXRb) (AID 2283013)
human Retinoid X Receptor beta (RXRb), RXRB (gene 6257), sequence (P28702 whole entry, looked up, the tested form may be a part): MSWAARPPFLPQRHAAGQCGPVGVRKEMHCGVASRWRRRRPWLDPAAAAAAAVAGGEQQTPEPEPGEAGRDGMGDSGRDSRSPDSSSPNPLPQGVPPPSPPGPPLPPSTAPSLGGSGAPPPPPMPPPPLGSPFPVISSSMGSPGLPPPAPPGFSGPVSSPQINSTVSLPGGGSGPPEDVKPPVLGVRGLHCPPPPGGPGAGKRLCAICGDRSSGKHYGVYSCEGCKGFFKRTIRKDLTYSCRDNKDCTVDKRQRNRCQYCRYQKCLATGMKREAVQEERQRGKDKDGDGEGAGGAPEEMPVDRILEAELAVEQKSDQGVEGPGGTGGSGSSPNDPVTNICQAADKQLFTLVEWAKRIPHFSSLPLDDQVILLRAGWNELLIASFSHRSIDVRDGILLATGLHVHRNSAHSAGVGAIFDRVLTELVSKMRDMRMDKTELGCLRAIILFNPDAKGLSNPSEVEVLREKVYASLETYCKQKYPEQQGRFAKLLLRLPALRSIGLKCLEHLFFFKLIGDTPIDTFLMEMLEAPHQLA
Summary of the method: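 HepG2 cells transiently transfected with multiplexed reporter units driven by GAL4-UAS and exogenous chimeric NR-Gal4 proteins; treated 24 h. Reporter mRNA measured by RT-PCR, 6-FAM labelling and capillary electrophoresis; gain-of-signal fitted versus DMSO baseline.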

[13] = molecular target: human Thyroid Receptor alpha (THRa1), THRA (gene 7067) (UniProt P10827); assay: ATG_THRa1_TRANS: Attagene TRANS-FACTORIAL HepG2 Assay for human Thyroid Receptor alpha (THRa1) (AID 2283014)
human Thyroid Receptor alpha (THRa1), THRA (gene 7067), sequence (P10827 whole entry, looked up, the tested form may be a part): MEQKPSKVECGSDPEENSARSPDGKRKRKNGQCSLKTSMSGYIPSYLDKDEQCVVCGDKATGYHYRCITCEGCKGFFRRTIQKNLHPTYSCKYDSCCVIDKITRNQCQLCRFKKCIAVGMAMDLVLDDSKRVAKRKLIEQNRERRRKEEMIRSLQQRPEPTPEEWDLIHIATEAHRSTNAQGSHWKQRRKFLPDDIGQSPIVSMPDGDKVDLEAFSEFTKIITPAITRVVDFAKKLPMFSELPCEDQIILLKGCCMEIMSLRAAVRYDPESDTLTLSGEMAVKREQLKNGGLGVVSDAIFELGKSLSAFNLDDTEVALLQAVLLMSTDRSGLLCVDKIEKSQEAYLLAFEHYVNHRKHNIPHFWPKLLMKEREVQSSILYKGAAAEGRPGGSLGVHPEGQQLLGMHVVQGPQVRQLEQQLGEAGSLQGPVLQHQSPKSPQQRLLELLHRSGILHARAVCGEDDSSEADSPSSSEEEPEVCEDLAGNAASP
Summary of the method: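 HepG2 cells transiently transfected with chimeric NR-Gal4 and GAL4-UAS reporter units, dosed 24 h. Reporter mRNA quantified by RT-PCR, fluorescent labeling, HpaI digestion and capillary electrophoresis; gain-of-signal fit versus DMSO.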

[14] = molecular target: human Retinoic Acid Receptor beta (RARb), RARB (gene 5915) (UniProt P10826); assay: ATG_RARb_TRANS: Attagene TRANS-FACTORIAL HepG2 Assay for human Retinoic Acid Receptor beta (AID 2283004)
human Retinoic Acid Receptor beta (RARb), RARB (gene 5915), sequence (P10826 whole entry, looked up, the tested form may be a part): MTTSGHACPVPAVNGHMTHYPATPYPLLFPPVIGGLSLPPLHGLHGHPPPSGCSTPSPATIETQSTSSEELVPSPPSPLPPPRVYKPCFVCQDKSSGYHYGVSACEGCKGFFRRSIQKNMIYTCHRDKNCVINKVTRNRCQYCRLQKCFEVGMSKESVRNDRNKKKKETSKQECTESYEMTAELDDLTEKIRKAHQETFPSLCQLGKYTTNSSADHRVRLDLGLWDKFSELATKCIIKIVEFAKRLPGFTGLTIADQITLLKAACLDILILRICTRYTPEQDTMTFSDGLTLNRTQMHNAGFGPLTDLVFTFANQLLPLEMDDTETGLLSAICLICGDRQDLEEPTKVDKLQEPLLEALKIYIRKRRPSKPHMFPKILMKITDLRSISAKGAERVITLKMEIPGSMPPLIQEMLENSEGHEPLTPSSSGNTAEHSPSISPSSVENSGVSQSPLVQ
Summary of the method: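 HepG2 cells were transiently transfected with GAL4-UAS reporter units that report activity of exogenous chimeric NR-Gal4 proteins, then exposed to compound for 24 h. Reporter mRNA was quantified by RT-PCR with capillary electrophoresis fluorescence, as gain of signal over DMSO.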

[15] = molecular target: Retinoic acid receptor alpha (Homo sapiens) (UniProt P10276); assay: ATG_RARa_TRANS: Attagene TRANS-FACTORIAL HepG2 Assay for human Retinoic Acid Receptor alpha (RARa) (AID 2283005)
Summary of the method: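 Reporter transcripts, measured by RT-PCR with fluorescent labeling and capillary electrophoresis after 24 h dosing, reflect activity of an exogenous human RARa–GAL4 fusion in transiently transfected HepG2. Fitted for increase relative to DMSO.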

[16] = molecular target: human Retinoic Acid Receptor gamma (RARg), RARG (gene 5916) (UniProt P13631); assay: ATG_RARg_TRANS: Attagene TRANS-FACTORIAL HepG2 Assay for human Retinoic Acid Receptor gamma (RARg) (AID 2283009)
human Retinoic Acid Receptor gamma (RARg), RARG (gene 5916), sequence (P13631 whole entry, looked up, the tested form may be a part): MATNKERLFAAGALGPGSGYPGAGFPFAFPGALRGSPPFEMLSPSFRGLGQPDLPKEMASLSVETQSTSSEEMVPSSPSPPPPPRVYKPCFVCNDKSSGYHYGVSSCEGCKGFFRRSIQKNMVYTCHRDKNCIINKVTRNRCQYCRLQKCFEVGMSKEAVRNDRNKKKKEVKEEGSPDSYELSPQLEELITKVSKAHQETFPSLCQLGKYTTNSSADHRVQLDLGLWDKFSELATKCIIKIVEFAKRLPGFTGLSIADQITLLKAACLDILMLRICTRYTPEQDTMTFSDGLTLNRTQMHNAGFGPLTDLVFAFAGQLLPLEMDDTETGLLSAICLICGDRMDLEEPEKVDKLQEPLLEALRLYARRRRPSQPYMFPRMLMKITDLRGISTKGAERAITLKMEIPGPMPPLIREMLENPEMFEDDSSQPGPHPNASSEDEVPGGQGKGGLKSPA
Summary of the method: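 HepG2 cells transiently transfected with multiplexed reporter units expressing chimeric RARg-GAL4 and GAL4-UAS-driven reporters; 24 h compound exposure. Reporter mRNA quantified by RT-PCR with fluorescent labelling and capillary electrophoresis; gain-of-signal fitted relative to DMSO baseline.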

[17] = molecular target: human RAR-related Orphan Receptor beta (RORb), RORB (gene 6096) (UniProt Q92753); assay: ATG_RORb_TRANS: Attagene TRANS-FACTORIAL HepG2 Assay for human RAR-related Orphan Receptor beta (RORb) (AID 2283010)
Summary of the method: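 HepG2 cells were transiently transfected with multiplexed GAL4-UAS reporter units expressing chimeric nuclear receptor–GAL4 proteins, then dosed for 24 h. Reporter mRNA was quantified by RT-PCR with fluorescent labelling and capillary electrophoresis; gain of signal was fitted relative to DMSO.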

[18] = molecular target: human Peroxisome Proliferator-activated Receptor delta (PPARd), PPARD (gene 5467) (UniProt Q03181); assay: ATG_PPARd_TRANS: Attagene TRANS-FACTORIAL HepG2 Assay for human Peroxisome Proliferator-activated Receptor delta (PPARd) (AID 2283002)
human Peroxisome Proliferator-activated Receptor delta (PPARd), PPARD (gene 5467), sequence (Q03181 whole entry, looked up): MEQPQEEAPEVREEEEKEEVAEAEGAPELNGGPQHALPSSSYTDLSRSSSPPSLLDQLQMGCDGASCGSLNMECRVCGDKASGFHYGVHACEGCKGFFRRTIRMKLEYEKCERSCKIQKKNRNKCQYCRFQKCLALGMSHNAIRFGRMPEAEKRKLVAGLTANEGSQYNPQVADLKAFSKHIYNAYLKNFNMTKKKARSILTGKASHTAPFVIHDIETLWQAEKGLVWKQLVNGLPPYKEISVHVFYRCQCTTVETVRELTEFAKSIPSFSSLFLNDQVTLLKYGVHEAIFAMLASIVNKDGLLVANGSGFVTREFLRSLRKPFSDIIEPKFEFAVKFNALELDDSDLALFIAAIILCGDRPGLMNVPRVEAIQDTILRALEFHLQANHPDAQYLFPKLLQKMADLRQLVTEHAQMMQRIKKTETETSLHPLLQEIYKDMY
Summary of the method: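 Cell-based TRANS reporter: HepG2, transient MRTU transfection, 24 h exposure. Readout = reporter mRNA (RT-PCR/CE, 6-FAM). Gain-of-signal fit vs DMSO control.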

[19] = molecular target: human RAR-related Orphan Receptor gamma (RORg), RORC (gene 6097) (UniProt P51449); assay: ATG_RORg_TRANS: Attagene TRANS-FACTORIAL HepG2 Assay for human RAR-related Orphan Receptor gamma (RORg) (AID 2283011)
human RAR-related Orphan Receptor gamma (RORg), RORC (gene 6097), sequence (P51449 whole entry, looked up, the tested form may be a part): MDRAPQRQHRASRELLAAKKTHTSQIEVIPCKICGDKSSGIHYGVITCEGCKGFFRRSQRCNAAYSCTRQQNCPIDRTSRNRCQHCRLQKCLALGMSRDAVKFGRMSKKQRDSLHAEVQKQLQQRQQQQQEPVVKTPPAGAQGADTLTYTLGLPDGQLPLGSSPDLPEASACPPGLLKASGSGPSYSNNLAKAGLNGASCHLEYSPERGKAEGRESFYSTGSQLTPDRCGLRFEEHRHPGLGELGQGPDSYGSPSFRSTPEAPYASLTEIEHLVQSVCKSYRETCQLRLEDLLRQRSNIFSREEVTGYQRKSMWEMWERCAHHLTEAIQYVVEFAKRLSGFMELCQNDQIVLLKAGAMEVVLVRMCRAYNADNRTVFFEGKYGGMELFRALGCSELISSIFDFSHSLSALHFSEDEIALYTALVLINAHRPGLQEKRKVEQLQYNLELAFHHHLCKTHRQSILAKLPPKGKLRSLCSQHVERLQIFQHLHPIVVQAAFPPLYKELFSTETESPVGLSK
Summary of the method: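 HepG2 cells transiently transfected with GAL4-UAS reporter units and chimeric RORg-Gal4 construct; after 24 h chemical exposure, reporter mRNA measured by RT-PCR with fluorescent capillary electrophoresis, gain of signal fitted against DMSO.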

Measured: AC50

CC(C)(C)c1ccccc1O
active: [1] 138 µM | [10] 15.4 µM | [11] 100 µM | [12] 10.6 µM
not listed: [14] | [15] | [16] | [17] | [18] | [19]
inactive: all other assays above

OC[C@@H](O)[C@H]1O[C@@H]2O[C@H](C(Cl)(Cl)Cl)O[C@@H]2[C@H]1O
inactive: [1] | [6] | [14] | [15] | [9] | [10] | [16] | [17] | [12]

CN(C)C(=S)S
inactive: [1] | [2] | [3] | [4] | [5] | [7] | [8] | [10] | [11] | [13]
active: [12] 27 µM

CCCSP(=S)(OCC)Oc1ccc(Cl)cc1Cl (configuration not stated)
inactive: [1] | [6] | [18] | [17] | [19] | [11]
active: [9] 24.3 µM | [10] 2.51 µM | [12] 27 µM

C=C(C)C(=O)OCCCCOC(=O)C(=C)C
inactive: [1] | [10] | [16] | [17] | [11]
active: [9] 79.9 µM

O=S(=O)(Oc1ccc(Cl)cc1)c1ccc(Cl)cc1
inactive: [1] | [18] | [17] | [11] | [13]
active: [9] 27.5 µM | [10] 4.68 µM

Clc1cccc(Cl)c1
inactive: [1] | [2] | [3] | [4] | [5] | [7] | [14] | [8] | [19]

OCCN(CCO)CCO
inactive: [1] | [2] | [3] | [4] | [5] | [6] | [7] | [8] | [17] | [11]

CCCCN(CCCC)C(=S)S
inactive: [1] | [6] | [11] | [12] | [13]
active: [9] 5.99 µM | [10] 5.69 µM

CCCCC(CC)COC(=O)Cl (configuration not stated)
inactive: [1] | [14] | [15] | [9] | [16]

CC(C)N(C(=O)CCl)c1ccccc1
inactive: [2] | [13]
active: [1] 52.8 µM | [3] 20 µM | [4] 20 µM | [5] 20 µM | [7] 25.8 µM | [8] 20 µM | [9] 3.21 µM

CCOC(=O)Cc1ccccc1
inactive: [1] | [6] | [14] | [9] | [17] | [11] | [13]

CNC(=O)N(C)c1nc2ccccc2s1
active: [10] 52.8 µM
inactive: [1] | [6] | [18] | [9] | [17] | [12] | [13]

O=c1nc(O)n(Cl)c(=O)n1Cl
inactive: [1] | [6] | [9] | [10] | [17] | [19] | [11]

CC(C)(C)c1ccc(CCOc2ncnc3ccccc23)cc1
inactive: [1] | [6] | [10] | [11] | [12]

O=C/C(Cl)=C(/Cl)C(=O)O
inactive: [6] | [10] | [17] | [19] | [11] | [12]
active: [1] 144 µM | [9] 46.7 µM

O=C(O)COc1cc(Cl)c(Cl)cc1Cl
active: [9] 32.6 µM
not listed: [6] | [11] | [14] | [15] | [16] | [17] | [19]
inactive: all other assays above

From PubChem BioAssay (EPA / NIEHS)
